# Measurements taken from the supplement of paper PMC12350171.
# Counter-ions that a name gives are not always drawn. Values without a mark were called inactive.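 How the source made its calls: active = AUC significantly below DMSO controls by Student t-fit with adjusted P under 0.01; inactive = not significantly reduced.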
# System: Haemophilus parainfluenzae
# Assay: growth AUC normalised to DMSO control (fraction of control); higher = less growth inhibition, active = hit call of the paper
# Conditions: 20 µM
# Method in brief: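 After two anaerobic passages, pathogens were added at a starting OD578 of 0.01 to pre-reduced mGAM plates holding compound at 20 μM with 1% DMSO; hemin and NAD were supplemented for Haemophilus parainfluenzae. Sealed with breathable membranes, plates were read at OD578 hourly for 24 h, in three biological replicates. The trapezoidal rule, applied up to the exponential-to-stationary transition, gave the growth-curve AUC, which was normalised to DMSO controls on the same plate.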
row,SMILES,growth AUC normalised to DMSO control
1,C[C@H](CCC(=O)O)[C@H]1CC[C@H]2[C@@H]3[C@H](O)C[C@@H]4C[C@H](O)CC[C@]4(C)[C@H]3CC[C@]12C [Chenodiol],0.95
2,O=C(NCCO[N+](=O)[O-])c1cccnc1 [Nicorandil],0.987
3,C[N+](C)(C)CCCCCC[N+](C)(C)C [Hexamethonium dibromide dihydrate],0.852
4,NC(=O)c1cnccn1 [Pyrazinamide],0.979
5,NC(=O)c1ncn([C@@H]2O[C@H](CO)[C@@H](O)[C@H]2O)n1 [Ribavirin],1
6,CC[C@H](c1ccc(O)cc1)[C@@H](CC)c1ccc(O)cc1 [Hexestrol],0.984
7,Cc1noc(NS(=O)(=O)c2ccc(N)cc2)c1C [Sulfisoxazole],0.939
8,O=C(O)CCNC(=O)c1ccc(/N=N/c2ccc(O)c(C(=O)O)c2)cc1 [Balsalazide disodium salt],1.07
9,Cc1c(C)c2c(c(C)c1O)CCC(C)(COc1ccc(CC3SC(=O)NC3=O)cc1)O2 (centres undefined) [Troglitazone],0.984
10,c1ccc(CC2=NCCN2)cc1 [Tolazoline hydrochloride],1.03
11,O=C(O)c1cc(=O)c2c(OCC(O)COc3cccc4oc(C(=O)O)cc(=O)c34)cccc2o1 [Cromolyn disodium salt],1.01
12,CN(C)CCCO[C@@H]1[C@H]2OC(C)(C)O[C@H]2O[C@@H]1[C@H](O)CO [Amiprilose hydrochloride],0.963
13,CCOC1O[C@H]([C@@H](COCc2ccccc2)OCc2ccccc2)[C@H](OCc2ccccc2)[C@H]1O (some centres undefined) [Tribenoside],0.941
14,NC[C@H]1O[C@H](O[C@H]2[C@H](O)[C@@H](O[C@H]3O[C@H](CO)[C@@H](O)[C@H](N)[C@H]3O)[C@H](N)C[C@@H]2N)[C@H](N)C[C@@H]1O [Tobramycin],0.0457 (active)
15,CN1CCCCC1CCN1c2ccccc2Sc2ccc([S+](C)[O-])cc21 (centres undefined) [Mesoridazine besylate],0.987
16,O=C(c1ccc(F)cc1)C1CCN(CCn2c(=O)[nH]c3ccccc3c2=O)CC1 [Ketanserin tartrate hydrate],0.928
17,CC1=C(/C=C/C(C)=C/C=C/C(C)=C\C(=O)O)C(C)(C)CCC1 [Isotretinoin],1.02
18,O=C(c1ccc(OCCN2CCCCC2)cc1)c1c(-c2ccc(O)cc2)sc2cc(O)ccc12 [Raloxifene hydrochloride],0.974
19,CCSc1ccc2c(c1)N(CCCN1CCN(C)CC1)c1ccccc1S2 [Thiethylperazine maleate],1.02
20,Cc1nnc(SCC2=C(C(=O)O)N3C(=O)[C@@H](NC(=O)Cn4cnnn4)[C@H]3SC2)s1 [Cefazolin sodium salt],0.0609 (active)

row,SMILES,growth AUC normalised to DMSO control
1,COc1nc(C)nc(Cl)c1NC1=NCCN1 [Moxonidine],1.01
2,CCn1cc(C(=O)O)c(=O)c2cc(F)c(N3CCNCC3)nc21 [Enoxacin],0.0701 (active)
3,N[C@@H](Cc1cc(I)c(Oc2cc(I)c(O)c(I)c2)c(I)c1)C(=O)O [(L) Thyroxine],0.96
4,CCCCc1cc2ccccc2c(OCCN(C)C)n1 [Dimethisoquin hydrochloride],0.97
5,Clc1ccc(COC(Cn2ccnc2)c2ccc(Cl)cc2Cl)cc1 (centres undefined) [Econazole nitrate],1.09
6,CCCN(CCC)S(=O)(=O)c1ccc(C(=O)O)cc1 [Probenecid],1.02
7,CN1CCC(=C2c3ccccc3C=Cc3ccccc32)CC1 [Cyproheptadine hydrochloride],0.921
8,CC1(C)OC(=O)NC1=O [Dimethadione],1
9,COc1ccc(OC)c(C(O)CNC(=O)CN)c1 (centres undefined) [Midodrine hydrochloride],1.02
10,CNCCC=C1c2ccccc2C=Cc2ccccc21 [Norcyclobenzaprine],0.91
11,CCN(CC)C(=O)/C(C#N)=C/c1cc(O)c(O)c([N+](=O)[O-])c1 [Entacapone],1.06
12,CN(C)CCN(Cc1ccccc1)c1ccccn1 [Tripelennamine hydrochloride],1.01
13,COc1ccc(Cl)cc1C(=O)NCCc1ccc(S(=O)(=O)NC(=O)NC2CCCCC2)cc1 [Glibenclamide],0.952
14,O=C1CCC(N2C(=O)c3ccccc3C2=O)C(=O)N1 (centres undefined) [Thalidomide],0.97
15,CCN(CC)C(C)CN1c2ccccc2Sc2ccccc21 (centres undefined) [Ethopropazine hydrochloride],0.963
16,Cn1c(=O)c2nc[nH]c2n(C)c1=O [Theophylline monohydrate],0.98
17,CCCCNC(=O)NS(=O)(=O)c1ccc(C)cc1 [Tolbutamide],0.99
18,CC(C)NCC(O)COc1cccc2[nH]ccc12 (centres undefined) [Pindolol],1.05
19,C#C[C@]1(OC(C)=O)CC[C@H]2[C@@H]3CCC4=C[C@@H](OC(C)=O)CC[C@@H]4[C@H]3CC[C@@]21C [Ethynodiol diacetate],0.974
